# Most compounds without a hit are left out; they make up all but 22% or so of the library.
# E-sel TNF inh = blocks E-selectin expression induced by TNF alpha | inhibition, % at 2 µM | 120,000 tested, 0.71% active | AID 1246 | HUVEC TNFa-induced E-selectin immunofluorescence, high content;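 active means inhibition above the batch mean plus 3 SD, and confirmed as a hit on visual image review, cut at about 43% in these data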
# CYP2C19 activ = cytochrome P450 2C19 (human) activation. P33261. activation factor at 5 µM. recombinant CYP2C19, luciferin-H EGE luminescence; active compounds read high; 0 = fully inhibited enzyme, 1 = untreated enzyme. 96,000 tested, under 10 active. AID 1025;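 active means activation factor of at least 2 at 5 µM in the primary screen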
# CYP2C9 inhib = blocks human cytochrome P450 2C9 | P11712 | CYP2C9 Supersomes, luciferin-H conversion, luminescence | inhibition, % at 5 µM | 96,000 tested, 20% active | AID 777;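 active means blocking of liver enzyme CYP2C9 beyond about 50% at 5 µM, limit read from the data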
# Target sequence (P11712 whole entry, looked up): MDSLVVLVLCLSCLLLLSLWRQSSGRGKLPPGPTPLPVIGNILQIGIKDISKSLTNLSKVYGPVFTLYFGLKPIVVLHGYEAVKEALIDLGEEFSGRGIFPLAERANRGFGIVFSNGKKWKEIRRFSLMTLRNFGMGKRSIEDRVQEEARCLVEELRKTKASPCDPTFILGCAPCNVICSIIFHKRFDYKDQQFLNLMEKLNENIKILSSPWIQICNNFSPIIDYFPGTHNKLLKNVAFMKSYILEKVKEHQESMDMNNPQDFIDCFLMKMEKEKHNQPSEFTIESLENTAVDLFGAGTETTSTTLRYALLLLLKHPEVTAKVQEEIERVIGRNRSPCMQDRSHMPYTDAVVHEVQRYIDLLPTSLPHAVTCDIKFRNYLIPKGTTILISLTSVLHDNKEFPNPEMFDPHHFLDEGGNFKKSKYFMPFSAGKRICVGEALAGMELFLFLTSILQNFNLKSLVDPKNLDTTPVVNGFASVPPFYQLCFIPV
# CYP2C19 inhib = inhibitors of human CYP2C19 | P33261 | AID 778 | CYP2C19 Supersomes, luciferin-H EGE luminescence, 30 min | 96,000 tested, 21% active | inhibition, % at 5 µM;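 active means CYP2C19 inhibition above a set limit at 5 µM in the primary screen, cut at about 50% in these data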
# CYP2C9 act = CYP2C9 (human) activation; recombinant CYP2C9, luciferin-H conversion, luminescence; active compounds read high; factor 1 = untreated enzyme, 0 = blocked; P11712; activation factor at 5 µM; 96,000 tested, 1.4% active;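 active means activation factor of 2 or more for CYP2C9 at a 5 µM dose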
# cytoskel mod = alters cytoskeleton assembly in HUVEC cells; HUVEC TNFa F-actin phalloidin imaging, high content; inhibition, % at 2 µM; 91,000 tested, 0.18% active;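 active means inhibition above the batch mean plus 3 SD and confirmed as a hit by visual image inspection, cut at about 30% in these data, passing the limit was not always enough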
# A number is an active result; – = inactive; · = not tested or not shown.
SMILES,E-sel TNF inh,CYP2C19 activ,CYP2C9 inhib,CYP2C19 inhib,CYP2C9 act,cytoskel mod
Cn1c(SC2=CS(=O)(=O)c3ccccc32)nc2ccccc21,62,–,–,–,–,–
Cc1cccc(OC(C)C(=O)N(Cc2cccs2)C2CCS(=O)(=O)C2)c1C (stereo not given),–,–,–,95,–,–
COC(=O)c1cc(COC(=O)c2nc3nccc(C)n3n2)oc1C,–,·,·,·,·,·
CCCCCCc1cc2cc(-c3nnc(-c4ccccc4O)o3)c(=O)oc2cc1O,–,–,90,–,–,·
COC(=O)C(CC(C)C)NC(=O)/C=C/c1ccc(Cl)cc1 (stereo not given),–,·,·,·,·,·
O=C1CC(N2CCCc3ccccc32)C(=O)N1c1ccccc1 (stereo not given),·,–,–,–,–,–
CC(C)(C)c1cc(Cc2ccccc2)[nH]n1,–,–,–,82,–,–
c1ccc2nc(-c3ccncc3)ccc2c1,–,–,–,68,–,–
CSCCOC(=O)C1=C(C)NC(=O)CC1c1ccccc1Cl (stereo not given),–,–,–,–,–,–
CCOC(=O)c1sc(=S)n(-c2ccccc2)c1SC,–,–,–,58.3,–,–
COc1ccccc1CNC(=O)CCS(=O)(=O)c1cccs1,–,–,–,82.6,–,·
Cc1nc(-c2ccccc2)sc1C(N)=O,–,–,–,–,–,–
O=C(CSc1nc2ccccc2[nH]1)Nc1c(F)c(F)c(F)c(F)c1F,–,·,·,·,·,·
Clc1ccc(-c2nc3ccncc3[nH]2)cc1,–,·,·,·,·,·
CON(C)c1nc(OCCNC(=O)OCc2ccc(Cl)cc2C)nc(N(C)C)n1,–,·,·,·,·,·
CC(SCc1ccccc1)C(=O)N/N=C/c1cc2c(cc1Br)OCO2 (stereo not given),–,–,70,–,–,–
CCOC(=O)C1=NOC2COC3(CCN(c4ncccn4)CC3)OCC12 (stereo not given),–,·,·,·,·,·
CCc1ccc2oc(=O)cc(CN3CCN(c4ccc(F)cc4)CC3)c2c1,–,–,–,52,–,·
CC(C)OC(=O)c1c(F)c(F)c(N2CCOCC2)c(F)c1F,·,–,–,51,–,–
CC(c1ccco1)N(C(=O)c1ccccc1NS(=O)(=O)c1cccc([N+](=O)[O-])c1)c1ccccn1 (stereo not given),–,·,·,·,·,·
Cc1ccc(C)c(NC(=O)CCN2CC(C)OC(C)C2)c1 (stereo not given),–,–,–,–,–,–
Nc1nnc(SCc2coc(-c3ccc(Cl)cc3)n2)s1,–,–,–,–,–,–
CN(C)C(CNC(=O)c1cccc(OC(F)F)c1)c1ccco1 (stereo not given),–,·,·,·,·,·
CCOC(=O)N(CC)OC(=O)Nc1ccc(Cl)cc1,–,–,58,78,–,·
O=C(Nc1cccc2ccccc12)c1ccc(Br)o1,–,–,–,–,–,–
SMILES,E-sel TNF inh,CYP2C19 activ,CYP2C9 inhib,CYP2C19 inhib,CYP2C9 act,cytoskel mod
COc1ccc(C2CC(c3cccc(C)c3)n3nc(N)nc3N2)cc1 (stereo not given),–,–,–,–,–,·
COc1ccc(/C=N/NS(=O)(=O)c2ccccc2)cc1OS(=O)(=O)c1ccccc1,–,–,94,–,–,–
CCCCC(CCC(=O)Nc1ccccc1C(=O)OCC)C(=O)O (stereo not given),·,–,59,–,–,·
CCOc1ccc(CCNC(=O)C2CCN(c3nnc(-n4cccc4)s3)CC2)cc1OCC,–,–,82,–,–,–
CC(C)[C@H](NC(=O)Nc1ccccc1F)C(=O)O,–,–,–,–,–,–
CCOc1ncccc1C(=O)OCC(=O)c1ccc(C)c(C)c1,–,·,·,·,·,·
CC(=O)Nc1cc(-c2nn(C)c(=O)c3ccccc23)ccc1N1CCOCC1,–,–,–,–,–,–
CC(=O)N1N=C(c2ccc(Cl)cc2)OC1c1ccc(C(C)C)cc1 (stereo not given),–,–,–,55,–,–
CCCCNC(=O)c1cc(C)no1,–,·,·,·,·,·
Cc1cc(C)cc(NC(=S)N2CCN(Cc3ccccc3)CC2)c1,–,·,·,·,·,·
COc1ccccc1NC(=O)C1C2CCCCC21 (stereo not given),–,–,–,–,3.6,–
COc1ccc(CC(=S)N2CCOCC2)cc1,·,–,–,96,–,–
CCOc1ccc(N(CC(=O)NC(C)(C)C)S(=O)(=O)c2c(C)noc2C)cc1,–,–,–,50.4,–,–
Cn1c(Sc2ccc(Br)cc2)c(C=O)c2ccccc21,–,–,–,–,–,–
Cc1nnc(NC(=O)C2CCCN(S(=O)(=O)Cc3ccccc3)C2)s1 (stereo not given),–,–,–,–,–,–
Cc1nc(S(=O)(=O)c2cccc(Cl)c2)nc2c1CCC2,–,–,–,–,2.7,–
CCOC(=O)N1CCC(n2c(SCC(=O)N3CCC(C)CC3)nc3ccccc3c2=O)CC1,–,–,60,57,–,–
CCCCNC(C(=O)Nc1cccc(S(=O)(=O)N2CCOCC2)c1)c1ccccc1 (stereo not given),–,·,·,·,·,·
CCOC(=O)CC(=O)CSc1nnc2sc3ccccc3n12,·,–,–,–,2.3,–
COc1ccc(S(=O)(=O)Nc2ccc(Cl)cn2)c(C)c1C,–,–,53,–,–,–
C#CCOC(=O)Nc1cccn(Cc2c(Cl)cccc2Cl)c1=O,–,–,–,65,2,–
CCN(CC)C(c1ccc(F)cc1)c1nnnn1C1CCCCC1 (stereo not given),–,–,–,–,–,–
CCC12CN3CCN(CC(C3)/C1=N\NC(=O)c1ccc(F)cc1)C2,–,·,·,·,·,·
CCc1ccc2c(COC(=O)c3n[nH]c4ccccc34)cc(=O)oc2c1,–,–,80.6,57.9,–,–
CC(=NC1CCCCC1)C1=C(O)c2ccccc2C1=O,·,–,86,87,–,–
SMILES,E-sel TNF inh,CYP2C19 activ,CYP2C9 inhib,CYP2C19 inhib,CYP2C9 act,cytoskel mod
Fc1ccc(-c2nc3ccncc3[nH]2)cc1,–,–,62.0,–,–,–
CCCC(C(=O)c1ccccc1)n1cncn1 (stereo not given),·,–,–,–,–,–
Cc1ccc(C(=O)CSc2ncn[nH]2)cc1,·,–,53,–,–,·
CCOC(=O)c1c(C)[nH]c(C(=O)CSc2nnc(-c3ccncc3)n2CC)c1C,–,–,84,94,–,–
CC(Sc1nc2ccccc2s1)C(=O)Nc1nnc(C(C)C)s1 (stereo not given),–,–,66,–,–,–
N/C(Cn1nnc(-c2ccccc2)n1)=N\O,–,–,–,–,–,–

# Source: PubChem BioAssay
